Screening results from PubChem BioAssay.
Pf Dd2 growth = Plasmodium falciparum Dd2 growth inhibition | P. falciparum Dd2 growth, SYBR Green, 72 h | Potency, µM (highest dose often 28.9 µM), hits mostly inhibitors | actives 4.3% (n = 120,000) | AID 1347417; active = well fitted inhibition curve with a large enough effect; note: nearly all actives have a fitted effect of over 65% in size
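Infected erythrocytes (Dd2, 0.3% parasitemia, 2.5% hematocrit final) are added to compound in RPMI-1640/Albumax II medium, grown 72 h at 37C in low oxygen, then lysed with saponin/Triton-X containing SYBR Green and read by fluorescence.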
Hits are given with their value; . = inactive; [ ] = remark or other dose. The sample as a whole holds a higher share of hits than the screen did.

SMILES	Pf Dd2 growth
O=C1NCc2ccccc2CC12CCN(Cc1cc(F)ccc1F)C2 (stereo not given)	.
CSCCCN1C(=O)CC[C@H]2CN(C(=O)C3(C#N)CC3)CC[C@H]21	.
COc1ccc(C(=O)N2CCC3(C2)C(=O)N(Cc2ccccc2)c2ccccc23)cc1 (stereo not given)	.
O=C(Cc1ccc(Cl)cc1)N1CCC2(CC1)NC(=O)N(c1ccc(F)cc1)N2	.
COc1ccc(-c2noc([C@@H](C)NS(=O)(=O)c3ccccc3)c2C(=O)O)cc1	.
COc1ccc(NC(=O)Cn2c(=O)n(Cc3ccc(C(=O)NCc4ccccc4Cl)cc3)c(=O)c3ccccc32)cc1OC	.
COCCCNC(=O)c1cc2c(-c3cccc(OC)c3)nn(C)c2s1	.
O=C(NC1CCN(c2cc(-c3ccc(F)cc3)[nH]n2)C1)c1ccc(Br)cc1 (stereo not given)	.
CN1CCC(NCc2nc3c(n2Cc2ccccc2)C(=O)N(CCOc2ccccc2)CCN3)CC1	.
c1ccc(-c2nnc3ccc(N4CCc5ccccc5C4)nn23)nc1	.
CCc1nc2c(c(-c3ccc(Cl)cc3)n1)CCN(C(=O)c1ccc(OC)cc1)CC2	.
CCCC(C)N1CC2(CCN(Cc3nnc(-c4ccccc4)o3)CC2)OC1=O (stereo not given)	.
COc1ccc(-c2nn(C)c3sc(C(=O)N4CCN(c5cccc(Cl)c5)CC4)cc23)cc1OC	.
Cc1noc(C2CCCCCN2C(=O)c2ccccc2)n1 (stereo not given)	.
COCCNC(=O)C[C@@H]1C[C@H]2O[C@H](CNCc3cnccc3Cl)[C@@H](O)[C@H]2O1	.
FC(F)(F)c1ccc(O[C@H]2COCCN(Cc3cccnc3)C2)nc1	.
O=C1c2c(nc(COc3cc(F)cc(F)c3)n2Cc2ccccc2)NCCN1Cc1ccccc1	.
CCOC(=O)C1(Cc2ccccc2C)CCCN(Cc2nccn2CC)C1 (stereo not given)	10µM
CC(C)(Oc1nn(CC2CC2)c2ccc(CN3CCCC3)cc12)C(=O)NCC(F)(F)F	13µM
O=C(Nc1ccc(Cl)cc1F)N1CCc2nc3cc[nH]n3c(=O)c2C1	.[5.79 µM]
CC(C)NC(=O)N1Cc2ccccc2OC2(CCN(C(=O)c3ccc4[nH]ccc4c3)CC2)C1	10µM
Cc1ccc(-c2nc(-c3nnn4c3COC(c3ccc(Cl)cc3)C4)no2)s1 (stereo not given)	.
O=C(N[C@H]1[C@@H]2CCO[C@@H]2[C@@H]1C1CCCC1)c1ncc(F)cc1F	.
O=C(O)C1(c2ccccc2)CCN(S(=O)(=O)c2cccc(C(F)(F)F)c2)CC1	.
CCOC(=O)c1c(C)oc2nc(C)nc(NCc3ccc(OC)cc3OC)c12	.
SMILES	Pf Dd2 growth
Cc1ccccc1CN1CCC(CNc2ncnc3onc(-c4ccc(F)cc4)c23)CC1	4µM
COc1ccc(NC(=O)c2ccco2)cc1NC(=O)c1c(OC)cccc1OC	.
Cc1nc(-c2cn(C3CCCN(C(=O)c4ccc(OC(F)(F)F)cc4)C3)nn2)no1 (stereo not given)	.
CC(C)c1noc(C2CCCN(S(=O)(=O)c3ccccc3)CCC(=O)NCC2)n1 (stereo not given)	.
COc1ccc(CN2C=C(C(=O)OCc3cc(=O)n4ccccc4n3)C(C)=NS2(=O)=O)cc1	.
Clc1ccc(CNc2nc(-c3ccccc3)no2)cc1	11µM
c1ccc(-c2ccc3ncc(Nc4cnccn4)n3n2)cc1	.
Cc1ccc(S(=O)(=O)N2C[C@@H](F)C[C@H]2C(=O)N2CCCCC2)c(C)c1	.
COc1ccc(Cl)cc1NC(=O)Cn1c(-c2ccc(F)cc2)nc(C)c(CCO)c1=O	14.1µM
COc1ccc(OC)c(CN2CC(Oc3ccccc3C(=O)NCc3ccccc3)C2)c1	1.78µM
COc1ccccc1OCCCn1c(C2CC(=O)N(c3ccccc3Cl)C2)nc2ccccc21 (stereo not given)	.
O=C1NC(=NC2CCCCC2)C2(CCN(CC3CC3)CC2)N1c1cc(F)cc(F)c1	.
O=C(CCc1nc2ccccc2s1)N1CCC(c2noc(-c3ccccc3)n2)C1 (stereo not given)	.[5.79 µM]
O=C(c1ccccc1)N1CCCC2(CC(c3ccccn3)=NO2)C1 (stereo not given)	.
Cc1nc(CC2CCN(C(=O)Nc3ccc4c(c3)OCCO4)CC2)n[nH]1	.
COCC1CN(C)CC12CCN(Cc1ccc(F)c(Cl)c1)CC2 (stereo not given)	5µM
Cn1cc(-c2ccccc2)cc1C(=O)N1CCOCC1	.
NCc1ccc(-c2cccc(Cl)c2)cc1	10µM
Cc1coc2c(C)c3oc(=O)c(CC(=O)NCc4ccccc4)c(C)c3cc12	.
c1csc(CN2CCC(Oc3ccccc3-c3nc(-c4cnccn4)no3)C2)c1 (stereo not given)	5.62µM
O=C(c1cc(Cl)ccc1F)N1CCC[C@H]1c1nc(-c2ccccc2)no1	.
COc1ccc(C2=NOC3(CCN(Cc4ccccc4)C3)C2)cc1 (stereo not given)	.
CC1=NOC2(CCN(Cc3ccccc3)CC2)C1	.
Cn1nccc1C(=O)NCc1ccc2c(c1)CCN2C(=O)c1ccc(F)cc1	.
CN(CC1CCOCC1)S(=O)(=O)c1ccc(Cl)cc1	.
SMILES	Pf Dd2 growth
Cc1nn(CC(=O)NCCCN2CCCCC2)c(=O)c2nc(-c3ccccc3)sc12	.
CC(C)(C)C(=O)N1CCc2nc(-c3ccccc3)nc(-c3ccc(Cl)cc3)c2C1	5.01µM
CC(=O)c1ccc(N2CCN(S(=O)(=O)c3cc(-c4noc(C)n4)ccc3C)CC2)cc1	.
Nc1cc(=O)nc(SCC(=O)Nc2ccc(F)cc2)n1CCc1ccccc1	.
Cc1ccc(CN2CCCCCNC(=O)[C@@H]3CCC[C@@H]32)s1	.
CC(C)N[C@@H]1CC[C@@H]1NC(=O)c1ccccc1OC(F)(F)C(F)F	7.9µM
COc1ccc(CN2CCC3(CC2)CNC(=O)c2ccccc2O3)cc1	.
O=C(NCc1ccc2c(c1)OCO2)C1CN(c2ccccc2)C(=O)N1 (stereo not given)	.
CC(=O)Nc1ccc(C(=O)N2CCC3(CC2)N=C(c2ccccc2)NO3)cc1	.
COCCNC(=O)c1ccc(OC2CCN(Cc3ccc(C)s3)CC2)c(Cl)c1	6.31µM
Cc1sc(NC(=O)COc2ccc(C(C)(C)C)cc2)c(C(=O)OC(C)C)c1C	.
Cc1ccsc1CN1CCC2(CC1)CC(CC(=O)NCc1ccncc1)CCO2 (stereo not given)	.
COCCS(=O)(=O)c1ncc(CN2CC[C@@H]3CCCC[C@H]3C2)n1Cc1ccccc1	6.3µM
Cc1nc(C)c(C(=O)NCCn2c(C)cnc2-c2cccnc2)s1	.
Cc1cccc2nc(C(=O)N3CCC4(CCNCC4)CC3)cn12	.
CC(C)CC(=O)Nc1ccc2nc(SCC(=O)N3CCCC3)sc2c1	.
Cc1ccc(Cl)cc1NC(=O)c1sc2nc(C)c(C)c(C)c2c1N	.
CCc1nnc2ccc(NCc3ccc(F)cc3)nn12	7.1µM
CC1(C)C(=O)Nc2ccc(S(=O)(=O)N3CCC(c4noc(-c5ccccc5)n4)C3)cc21 (stereo not given)	.[5.79 µM]
Cc1cnc(C(=O)N2CCc3ccc(S(=O)(=O)Nc4cccnc4)cc3C2)cn1	.
